Screening results (PubChem BioAssay)
Sampled rows, rich in hits. Any-hit rate of the full collection: about 2.3%.
GSTO1 inh = inhibitors of recombinant GSTO1, primary screen, counter-screen for RBBP9 inhibitor project, biochemical, fluorescence polarization | inhibition, % at 5.96 µM | AID 1974, 2009 | activity-based probe fluorescence polarization | actives 1.1% (n = 300,000);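 active = inhibition above the campaign mean inhibition plus 3 SD, cut at about 35% in these data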
Target sequence (P78417 whole entry, looked up): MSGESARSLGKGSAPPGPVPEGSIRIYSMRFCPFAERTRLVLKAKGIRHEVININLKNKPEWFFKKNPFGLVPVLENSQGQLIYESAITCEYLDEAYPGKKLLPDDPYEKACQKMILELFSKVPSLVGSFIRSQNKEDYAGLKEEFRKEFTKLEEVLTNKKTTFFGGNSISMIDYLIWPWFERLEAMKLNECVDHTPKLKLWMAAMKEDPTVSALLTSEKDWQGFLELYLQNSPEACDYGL
Fam108B counter = mouse Fam108B serine hydrolase inhibitors, primary screen, counter-screen for RBBP9 inhibitor project, biochemical, fluorescence polarization; recombinant Fam108B, FP-Rh probe fluorescence polarization; inhibition, % at 9.51 µM; actives 0.33% (n = 300,000);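 active = inhibition above the screen mean inhibition plus 3 SD, computed separately per campaign, cut at about 18% in these data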;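 note: inhibitors lower polarization as less probe binds the enzyme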
pPAFAH inh = pPAFAH enzyme inhibitors, primary screen, biochemical, fluorescence polarization, human; Platelet-activating factor acetylhydrolase (Homo sapiens), Q13093; recombinant pPAFAH, FP-rhodamine probe fluorescence polarization; inhibition, % at 3.39 µM; actives 1.5% (n = 330,000); AID 463082, 2010;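 active = inhibition above the mean inhibition across the screen plus 3 SD, cut at about 25% in these data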;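 note: inhibitors block binding of the rhodamine activity-based probe so polarization drops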
PAD4 inh = human PAD4 inhibitors, primary screen, biochemical, fluorescence polarization, 1536-well format; Protein-arginine deiminase type-4 (Homo sapiens), Q9UM07; recombinant PAD4, RCA probe fluorescence polarization; inhibition, % at 6.36 µM; actives 0.41% (n = 330,000);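 active = percent inhibition above a cutoff equal to the mean of all tested compounds plus 3 SD, cut at about 15% in these data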
PME-1 inh = PME-1 inhibitors via competitive probe labeling, primary screen, biochemical, fluorescence polarization, FP-Rh probe, HTS. Protein phosphatase methylesterase 1 (Homo sapiens), Q9Y570. recombinant PME-1. actives 0.53% (n = 320,000). inhibition, % at 5.9 µM;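 active = inhibition above the campaign mean of all compounds plus 3 SD, cut at about 26% in these data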;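 note: competitive labeling of PME-1 active site by serine hydrolase directed probe; inhibitors block probe labeling so polarization falls and inhibition rises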
Hits are given with their value; 0 = inactive; - = not tested or not shown.

SMILES	GSTO1 inh	Fam108B counter	pPAFAH inh	PAD4 inh	PME-1 inh
Cc1ccc(NC(=O)COC(=O)CCC2CCCC2)cc1S(=O)(=O)N1CCOCC1	-	-	33	0	-
Nc1nc(CCl)nc(N(c2ccccc2)c2ccccc2)n1	78	0	0	0	0
CCOC(=O)Cc1c(C)nc2c(-c3ccc(OC)cc3)c(C)nn2c1C	0	0	0	0	0
CC1CCN(S(=O)(=O)c2ccc3c4c2CC(=O)N4CC(C)S3)CC1 (centres undefined)	0	0	27	0	0
Cc1ccc(-c2c3c([nH]c(=S)c2C#N)CCCC3)o1	0	0	25	0	0
O=C(Nc1ccncc1)c1ccc2ncsc2c1	0	0	0	0	0
COc1ccc(OC)c(/C=C/c2ccc3cccc(O)c3n2)c1	0	0	0	0	0
O=C(COC(=O)c1ccc(C(F)(F)F)cc1)Nc1cccc(S(=O)(=O)N2CCCCC2)c1	-	-	0	0	0
CNC(=O)COC(=O)c1ccc(-c2nc3ccccc3s2)s1	0	0	0	0	0
CCC(C)(C)C1CCc2c(sc(NC(=O)c3ccccc3C(=O)O)c2C#N)C1 (centres undefined)	0	0	32	0	27
CCN(CC)S(=O)(=O)c1ccc(Cl)c(NC(=O)COC(=O)c2cccn2C)c1	0	0	0	0	33
O=c1[nH]c2cc(Cl)ccc2n1-c1ccccc1	0	0	28	0	0
O=C(O)c1cccc(N/N=C(\N=Nc2ccccc2)c2ccccc2)c1	0	0	25	0	0
Cc1ccc(NC(=S)NNc2ccc([N+](=O)[O-])cc2S(=O)(=O)Nc2ccccc2C(=O)O)cc1C	0	0	29	0	48
COc1ccc2oc(C(=O)NCCN3CCOCC3)c(C)c2c1OC	0	0	0	0	0
Cc1c(Cl)cccc1NC(=O)CSc1nnnn1C	-	-	0	0	-
Cc1oc(C(=O)O)cc1COc1cccc2cccnc12	0	0	28	0	0
CCOC(=O)N1CCN(CCC(=O)Nc2cccc(C)c2)CC1	0	0	0	0	0
Cc1cc(NC(=O)COC(=O)CSCc2ccc(Cl)c(Cl)c2)no1	0	0	31	0	0
COc1ccc(N=CC2=C(Nc3ccc(OC)cc3)c3c(C)nn(-c4ccccn4)c3CC2)cc1	84	47	54	81	57
S=C(NCCNC(=S)Nc1ccccc1)Nc1ccccc1	0	0	0	0	33
CCCCCCSc1ccc(-c2nc3ccc(C)cn3c2NCc2ccccc2)cc1	0	0	0	0	0
CC1=CCC2C(=O)N(c3ccc(C(=O)N4CCCCCC4)cc3)C(=O)C2C1 (centres undefined)	0	0	0	0	0
O=C(CSc1nc2ccccc2c(=O)n1-c1ccccc1)NCC1CCCO1 (centres undefined)	0	0	0	0	0
Oc1ccc(F)c2cccnc12	0	0	0	0	0
SMILES	GSTO1 inh	Fam108B counter	pPAFAH inh	PAD4 inh	PME-1 inh
C#CCOCCOCCOCCNc1nc(N2CCN(C(=O)[C@H](CCC(=O)O)n3cc([C@@H](N)[C@H](C)CC)nn3)CC2)nc(N2CCN(C(=O)[C@H](CCC(=O)O)n3cc([C@@H](N)CC(N)=O)nn3)CC2)n1	-	-	0	0	-
COC(=O)N1C(=O)[C@](c2ccccc2)(C(C)C)N1C(=O)OC	0	0	0	0	35
C/C(=C1/SC(N2CC(C)OC(C)C2)=NC1=O)c1ccccc1 (centres undefined)	0	0	28	0	0
O=C(CCn1cnnn1)N1CCCC(Nc2ccc(F)c(F)c2)C1 (centres undefined)	0	0	0	0	0
COc1cc(C(=O)OCC(=O)NCCN2C(=O)CSC2=O)ccc1OCc1c(C)noc1C	0	0	0	0	0
COc1ccc(/C=C2\CN(Cc3ccccc3)C/C(=C\c3ccc(OC)c(O)c3)C2=O)cc1O	0	0	0	0	27
CCC(NC(=O)OCc1ccccc1)C(=O)Oc1ccc2ccc(=O)oc2c1 (centres undefined)	0	0	0	0	0
O=C(CSc1n[nH]c(-c2ccncc2)n1)Nc1ccc(F)cc1	0	0	0	0	0
Cn1c(-c2ccccc2)c[n+]2c1-c1ccccc1C2	0	0	0	0	0
Cc1cc(C(=O)C(C)Cl)c(C)n1Cc1ccco1 (centres undefined)	81	0	0	0	0
Cc1ccc(NC(=O)CSc2nc3ncc(Br)cc3[nH]2)cc1C	36	0	0	0	0
O=C(COC(=O)CSc1ccc(F)cc1)NC1CCCCCC1	-	-	0	0	0
Cc1nc(Cl)c2c(n1)NC1=C(O2)C(=O)CCC1	0	0	0	0	0
CCN(CC)S(=O)(=O)c1ccc(C)c(NC(=O)COC(=O)c2ccc(C)c(S(=O)(=O)N3CCOCC3)c2)c1	0	0	0	0	51
CCCSc1nc2cc(OC)c(OC)cc2c(=N)n1CCCN1CCOCC1	0	0	0	0	0
COc1ccc(-c2nc(C)ncc2N=Nc2ccccc2)cc1	0	0	0	0	0
N#CCC(=O)c1ccccc1Oc1ccc(Cl)cc1	0	0	25	0	41
COc1cc(NC2CCCCC2O)c2nc(-c3ccc(Cl)cc3)ccc2c1 (centres undefined)	52	0	0	0	0
O=C(O)c1cccc(-n2c(/C=C/c3ccc([N+](=O)[O-])cc3)nc3ccccc3c2=O)c1	0	0	0	0	30
CCN(CC)C(=S)Sc1c(-c2ccccc2)c2cc(Cl)ccc2[nH]c1=O	0	0	0	0	35.3
CC[C@]12c3[nH]c4cc(CCC(=O)N(C)C)ccc4c3CCN1C(=O)[C@@H](CC(=O)NC/C=C(\C)CCC=C(C)C)C[C@@H]2C(=O)N1CCN(C(=O)C2CC2)CC1	-	-	29	0	-
COc1ccccc1NC(=O)COC(=O)c1cc2ccccc2cc1O	-	-	0	0	0
CCN(CC(=O)Nc1ccc(NC(C)=O)cc1)C(=O)c1ccc(N2CCC(C)CC2)c([N+](=O)[O-])c1	-	-	0	0	0
COc1ccc(-c2nn(C)c3sc(C(=O)NCc4ccco4)cc23)cc1OC	0	0	0	0	0
O=c1[nH]c2c(cnn2-c2ccc(Cl)cc2)c(=O)n1-c1cccc(Cl)c1	0	0	0	0	0
N#Cc1c(NC(=O)CSc2ncccn2)oc(-c2ccccc2)c1-c1ccccc1	0	0	32	0	0
O=[N+]([O-])c1ccc(CN2CCN(c3nc4ccccc4s3)CC2)cc1	0	0	0	0	0
